Pf Dd2 growth: Plasmodium falciparum Dd2 growth inhibition. 4.3% of 120,000 active. P. falciparum Dd2 growth, SYBR Green, 72 h. Potency, µM (series often up to 28.9 µM), usual class: inhibitors; active = well fitted inhibition curve with a large enough effect; also: nearly all actives have a fitted effect of over 65% in size
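Infected erythrocytes (Dd2, 0.3% parasitemia, 2.5% hematocrit final) are added to compound in RPMI-1640/Albumax II medium, grown 72 h at 37C in low oxygen, then lysed with saponin/Triton-X containing SYBR Green and read by fluorescence.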
Of the large screens only hits and unclear results are named; the others gave an inactive call. This excerpt belongs to a sample that is enriched for hits.

COc1ccc(Cn2c(C3CCN(C(=O)c4ccccc4)CC3)n[nH]c2=O)cc1	none
O=C(NC1CC1)c1ccc2nnc(-c3ccc(C(F)(F)F)cc3)n2c1	none
Cc1nccn1-c1ccc(CNC(=O)C(c2ccccc2F)N(C)C)cc1 (stereo not given)	none
CCn1c(CN2CCOCC2)nc2cc(NC(=O)c3ccc([N+](=O)[O-])cc3)ccc21	none
O=C1NC2(Cc3ccccc31)CN(Cc1ccc(C(F)(F)F)cc1)C2	none
O=C(N[C@@H]1CN(Cc2c(F)cccc2Cl)C[C@H]1CO)C1CC1	none
Cc1c(-c2ccccc2)c(=O)oc2c(CN3CCOCC3)c(O)ccc12	Pf Dd2 growth 8.91µM
COc1ccc(C(=O)Nc2ccc(-c3nnc4n3CCCCC4)cc2)cc1	none
COc1ccc(CNC(=O)CCCn2c(SCC(N)=O)nc3cc4c(cc3c2=O)OCO4)cc1	none
CC(C)C(=O)NCC12CCCC=C1NC(=O)CC2 (stereo not given)	none
CCCOc1nccnc1NC1CCN(C(=O)NCc2ccco2)CC1	none
Cc1ccc(CCNC(=O)c2nnn3cc(C)[nH]c(=O)c23)cc1	none
CC(C)(C)c1ccc2c(c1)N(CC(=O)NCCCN1CCN(c3ccccc3F)CC1)C(=O)CO2	none
O=C(Nc1ccc(F)cc1)Nc1csc2c1CCCC2	Pf Dd2 growth 10µM
COc1ccc([C@@H]2CN(C(=O)Nc3ccc(C)cc3)[C@@H]3C4CCN(CC4)[C@@H]32)cc1	none
COc1cc(-c2noc(CN3CCN(c4cccc(Cl)c4)CC3)n2)cc(OC)c1OC	none
COc1ccc(CCNC(=O)C2CCCCC(=O)N2C)cc1OC (stereo not given)	none
O=c1[nH]c2ccccc2n1C1CCN(c2nccc(-c3cccnc3)n2)CC1	Pf Dd2 growth 11µM
C[C@H]1[C@@H]2[C@@H](O)C([C@H](C)C(=O)NCc3ccco3)CC[C@@]2(C)CC[C@@H]1NC(=O)c1ccccn1 (stereo not given in full)	none
COCC(=O)N[C@H]1C[C@@H](c2nc(-c3ccc4c(c3)OCO4)no2)N(C)C1	none
COc1ccc(-c2c(C)c3ccc(O)c(CN4CCCC4)c3oc2=O)cc1	Pf Dd2 growth 3.2µM
COc1ccc(-c2cc([C@H]3CN4CC[C@H]3C[C@@H]4CN)n(C)n2)cc1OC	Pf Dd2 growth 11µM
O=C(c1cn2c(n1)CNCC2)N1C[C@H](c2ccccc2)[C@@H]2[C@H]1C1CCN2CC1	none
CCn1cc(CN(CCOC)Cc2cccs2)ccc1=O	none
O=C(CN1CCCC1=O)NC1CCN(Cc2ccccc2)CC1	none
CCC1CCc2c(sc(NC(=O)C3c4ccccc4Oc4ccccc43)c2C(=O)OC)C1 (stereo not given)	Pf Dd2 growth 13µM
N#Cc1ccc(S(=O)(=O)N[C@H]2[C@H](O)[C@H](O)C[C@@H]2c2ccccc2)cc1	none
Cc1ccc(Cl)cc1N1CCN(C(=O)C2CCN(S(=O)(=O)c3cccc4nonc34)CC2)CC1	Pf Dd2 growth 6.31µM
COCCNC(=O)[C@H]1C[C@H](Oc2cccnc2)CN1C(=O)Nc1ccccc1	none
CN(C)C[C@H]1O[C@H](Cc2cc(CN3CCOCC3)on2)CC[C@@H]1O	none
COCc1ccc(C(=O)N2CC[C@@H](NC(=O)c3cnccn3)[C@H](O)C2)s1	none
COc1ccc(CNC(=O)C2CCN(Cc3nc(-c4ccc(Cl)cc4)oc3C)CC2)cc1	none
O=C(NCc1ccccn1)C1CCN(c2nccc(-c3cccnc3)n2)CC1	none
COCCNc1ccc2nnc(-c3ccc(OC)cn3)n2n1	none
CCc1ccc(CNC(=O)c2cc3n(n2)CC(c2ccc4c(c2)OCO4)OC3)cc1 (stereo not given)	none
Cc1ccc2oc(N3CCCC4(CCC(=O)N(Cc5cccnc5)C4)C3)nc2c1 (stereo not given)	none
CC(C)CCNC(=O)Cn1c(-c2cccs2)cc2cc(F)ccc21	Pf Dd2 growth 4.47µM
COc1ccc(C(=O)N2CCC(N3C(=O)C(OC)C34CCOCC4)CC2)c(OC)c1 (stereo not given)	none
Cc1ccccc1C(=O)N(C)Cc1cccn1C	none
CCC(C)(C)C1CCc2c(sc(NC(=O)C3c4ccccc4Oc4ccccc43)c2C(N)=O)C1 (stereo not given)	none
COc1cccc(C(=O)NC2CCN(c3cc(C(F)(F)F)nc(C)n3)CC2)c1OC	Pf Dd2 growth 11µM
CCOc1ccc(C(=O)Nc2ccc3c(c2)OCCO3)cc1Br	none
Cc1cc(C(=O)N2CC[C@H](CO)[C@H](O)C2)cc2sc(N)nc12	none
Cc1ncoc1C(=O)N1Cc2ccccc2OC2(CCN(C)CC2)C1	none
Cc1cc(Cl)ccc1-c1cccc(CN)c1	Pf Dd2 growth 14.1µM
COc1cccc(-c2n[nH]c3c2CC(=O)N(CCc2ccncc2)C3)c1OC	none
Cc1cn2nnc(C(=O)NCc3ccncc3)c2c(=O)[nH]1	none
O=C(N[C@H]1CCN2C(=O)c3cc(/C=C/c4ccccc4)ccc3NC(=O)[C@H]12)C1CCCC1	none
CCS(=O)(=O)Nc1ccc(C2(C(=O)NCc3ccc4c(c3)OCO4)CCCCC2)cc1	Pf Dd2 growth 11µM
COc1ccc(OC)c(S(=O)(=O)NC[C@H]2C[C@@H]3CCN2C[C@@H]3c2cc(-c3ccc4ccccc4c3)nn2C)c1	none
Cc1cccc(C(=O)Nc2cccc(C3OC(=O)N(Cc4ccccc4)C3C(=O)NCC(C)C)c2)c1 (stereo not given)	none
COc1cc(NC(=O)N[C@H]2CO[C@H]3[C@@H]2OC[C@@H]3Nc2nccc(C(C)(C)C)n2)cc(OC)c1	none
COC(=O)c1ccccc1NC(=O)c1c(OC)cc(=O)n2c1CCCC2	none
CCOc1ccc(CC(=O)NCCc2sc3nc(-c4ccc(OC)cc4)nn3c2C)cc1	none
CCOc1ccc(CC(=O)N2CCc3cc(OC)c(OC)cc3C2COc2ccc3c(C)cc(=O)oc3c2)cc1 (stereo not given)	Pf Dd2 growth 4µM
COc1ccccc1NC(=O)N1CCc2cc(OC)c(OC)cc2C1CNC(=O)CC(C)C (stereo not given)	none
CC(C)CN1CC[C@H]2COC(=O)N2c2cc(F)ccc2C1	none
OC1(c2cccnc2)CCN(Cc2ccc(-n3ccnc3)cc2)CC1	none
COc1cc(OC)c(C(=O)N2CC[C@H](CO)[C@@H](O)C2)cc1OC	none
COc1ccc(-c2cc([C@H]3CN4CC[C@H]3C[C@@H]4CNC(=O)NCc3ccccc3)n(C)n2)cc1	none
COc1ccc2[nH]c3c(c2c1)CCN(C)C31CCN(C(=O)c2ccnn2C)CC1	none
COCC(=O)NC[C@H]1O[C@H](Cc2cc(-c3ccc(OC)cc3)on2)CC[C@@H]1O	none
Cc1c(-c2ccc(F)cc2)[nH]c2ccc(CNC(=O)c3cnn(C)c3)cc12	none
CCc1cccc(NC(=O)Cn2c(Nc3cc(C)cc(C)c3)nc(C)cc2=O)c1	none
CCn1ccc(C(=O)N2CCCCCCNC(=O)[C@@H]3C[C@@H](c4nc(Cc5ccccc5)no4)C[C@@H]32)n1	none
Cc1cn2nnc(C(=O)N3CCC(C(=O)NCc4ccccc4Cl)CC3)c2c(=O)[nH]1	none
O=C([C@@H]1C[C@H](Oc2ccccc2)CN1C(=O)c1ccc2ccccc2n1)N1CCOCC1	none
COc1ccccc1-n1cc(C(=O)N(C)Cc2noc3c2CCCC3)cn1	none
COc1ccc(-c2cc([C@H]3CN4CC[C@H]3C[C@@H]4CNC(=O)C(C)(C)C)n(C)n2)cc1OC	none
COCC1CN(S(=O)(=O)c2c(C)noc2C)CC12CCNCC2 (stereo not given)	none
Cc1cccc(CCNC(=O)CN(c2ccc(C(C)C)cc2)S(=O)(=O)c2c(C)nn(C)c2C)c1	Pf Dd2 growth 10µM
COCc1cc(C[C@@H]2CC[C@H](O)[C@@H](CNCc3cccc(OC)c3)O2)no1	none
COc1cccc(C(=O)NC2CCN(c3cc(C(F)(F)F)nc(C)n3)CC2)c1	none
